The results in this text go back to PubChem BioAssay (NCATS).

Structures are written as SMILES. Unmarked numbers belong to inactive results. The rule behind the calls is not given here. Some results are limits rather than exact numbers.
Potency is the fitted concentration of half-maximal effect.

In this assay the test system is HIV-1 nucleocapsid protein NCp7 (binding to TG oligonucleotide). Briefly: HIV Nucleocapsid (AID 346).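 Note: potency is for inhibitors that block NC binding and lower polarization.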 Particulars: HIV-1 NC / fluorescein-TGTGTGTG probe, fluorescence polarization. Put shortly:
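Fluorescence polarization binding of 100 nM HIV-1 NC to 10 nM fluorescein-labelled TG4xF oligonucleotide. Buffer was Hepes pH 7.5 with 250mM NaCl, 1uM ZnCl2, TCEP and 2-mercaptoethanol. Compounds were incubated 1 hr at room temperature before the read.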
A general note: In fluorescence polarisation assays a small probe gives low polarisation when free and higher when bound to something large.
`Cc1ccccc1-c1nc(NCc2cccs2)c2ccccc2n1`: the Potency is more than 20 µM.

`CNc1cc(-c2ccccc2C)ncn1`: the Potency is more than 20 µM.

As to `COCC(=O)N1CCC2(CCCN(c3ccncc3)C2)CC1`, the Potency was more than 20 µM.

With `COc1ccc(-n2c(=O)c(-c3ccc(F)cc3)nc3cnc(N4CCOCC4)nc32)cc1`, the Potency was more than 20 µM.

Consider `Cc1ccccc1-c1ccc2ncnc(N(C)Cc3ccco3)c2c1`, for which the Potency is more than 20 µM.

For the compound `COc1cccc(Cn2c(=O)c(-c3cccc(F)c3)nc3cncnc32)c1`, the Potency was more than 20 µM.

With `Cc1nc2cnc(OCc3ccccc3)nc2n(CCc2ccccc2)c1=O`, the Potency was more than 20 µM.

Take `Cc1cnc(CNc2cc(-c3ccc4c(c3)OCO4)ncn2)cn1`: the Potency was more than 20 µM.

On to `COc1ccccc1-c1cncnc1NCc1cnc(C)cn1`, for which the Potency is more than 20 µM.

With `COc1cccc(Nc2ncc3nc(C)c(=O)n(CCC#N)c3n2)c1`, the Potency is more than 20 µM.

`COc1ccc(C(=O)N2CCC3(CCN(Cc4cc(C(F)(F)F)cc(C(F)(F)F)c4)CC3)CC2)cc1`: the Potency was more than 20 µM.

Take `O=c1cnc2cnc(N3CCNCC3)nc2n1CCc1ccccc1`: the Potency was more than 20 µM.

Consider `c1ccc(C(c2ccccc2)N2CCC3(CCNCC3)CC2)cc1`, for which the Potency is more than 20 µM.

`Cc1noc(C)c1C(=O)N1CCC2(CC1)CCN(C(c1ccccc1)c1ccccc1)CC2`: the Potency is more than 20 µM.

As to `COc1ccc(C(=O)N2CCC[C@@]3(CCN(Cc4ccccc4)C3)C2)cc1`, the Potency is more than 20 µM.

`O=c1cnc2cnc(Oc3ccccc3)nc2n1C1CC1`: the Potency is more than 20 µM.

With `COCC(=O)N1CCC2(CCCN(Cc3ccc(C#N)cc3)C2)CC1`, the Potency was more than 20 µM.

On to `COc1ccccc1CNc1ncncc1-c1cccc(NS(C)(=O)=O)c1`, for which the Potency was more than 20 µM.

As to `c1csc(CNc2ccnc(-c3ccoc3)n2)c1`, the Potency is more than 20 µM.

On to `Cc1cnc(CNc2cc(-c3cccc(C#N)c3)ncn2)cn1`, for which the Potency was more than 20 µM.

With `O=C(c1cnccn1)N1CCC2(CCN(Cc3ccccc3)CC2)CC1`, the Potency is more than 20 µM.

`COc1ncc2nc(-c3cn(C)c4ccccc34)c(=O)n(Cc3ccc(F)cc3)c2n1`: the Potency is more than 20 µM.

Take `COCCn1c(=O)c(-c2ccc(OC)cc2)nc2cnc(Oc3ccc(OC)cc3)nc21`: the Potency is more than 20 µM.

For the compound `O=c1c(-c2ccc(F)c(F)c2)nc2cncnc2n1Cc1ccccc1`, the Potency is more than 20 µM.

Consider `COc1ccc(C(=O)N2CCC3(CC2)CN(c2ccccn2)C3)cc1`, for which the Potency was more than 20 µM.

Consider `CC(C)NC(=O)N1CCC2(CC1)CCN(S(C)(=O)=O)CC2`, for which the Potency was more than 20 µM.

Turning to `COC(=O)N1CCC2(CC1)CCN(c1ccncc1)CC2`, the Potency is more than 20 µM.

For `CN(C)c1ncc2ncc(=O)n(CCC#N)c2n1`, the Potency was more than 20 µM.

Take `N#CCCn1c(=O)c(-c2cccs2)nc2cnc(Oc3cccc(Cl)c3)nc21`: the Potency was more than 4 µM.

As for `CCNc1ncc2nc(-c3ccccc3)c(=O)n(Cc3cccs3)c2n1`, the Potency is more than 20 µM.

Turning to `CNc1ccnc(-c2cccc(NS(C)(=O)=O)c2)n1`, the Potency was more than 20 µM.

For the compound `COc1cccc(Cn2c(=O)c(-c3cc(F)cc(F)c3)nc3cncnc32)c1`, the Potency was more than 20 µM.

Regarding `Cn1c(=O)c(-c2ccc(F)cc2)nc2cncnc21`, the Potency is more than 20 µM.

Regarding `CN1CCN(c2ccnc(-c3cccnc3)n2)CC1`, the Potency was more than 20 µM.

As for `COc1cccc(-c2cncnc2Nc2ccc(F)cc2)c1`, the Potency was more than 20 µM.

Consider `Clc1ccccc1-c1ccc2ncnc(N3CCNCC3)c2c1`, for which the Potency is more than 20 µM.

`Cc1ccccc1-c1nc(N2CCNCC2)c2ccccc2n1`: the Potency is more than 20 µM.

On to `COc1cccc(-c2nc(NCc3cccnc3)c3ccccc3n2)c1`, for which the Potency was more than 20 µM.

In the case of `CC(=O)N1CCC2(CCCN(Cc3nccs3)C2)CC1`, the Potency was more than 20 µM.

For `CS(=O)(=O)Nc1cccc(-c2ccc3ncnc(N4CCOCC4)c3c2)c1`, the Potency was more than 20 µM.
